The target in one assay is Albumin (Bos taurus) (UniProt P02769). As to the kind of experiment: compounds binding labelled BSA control protein – biochemical, small-molecule microarray, Alexa647 label, 635/667 nm fluorescence, artefact control for SMM control protein annotation, profiling panel (AID 1118).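 Further: score merges 667 nm emission intensity and signal-to-noise per printed compound spot.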 Particulars: BSA-A647 binding, fluorescence 635 nm, higher = more signal.
Assay [1] can be described thus: probe aXIP binding to arrayed compounds – biochemical, NeuroSMM set, 635/667 nm fluorescence, primary screen (AID 1119).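 Further: probe is the protein aXip251-270 applied at 1 µg/mL to compound-printed slides; binding of probe to printed compounds measured as 667 nm fluorescence plus signal to noise.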 The note with it: small-molecule microarray, higher = more signal, called active from +8 up or from −8 down.
A short description of assay [2]: probe aNOTCH3 binding on compound microarray – biochemical, small-molecule microarray, 635/667 nm fluorescence, primary screen (AID 1120).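 Further: probe is a biotin-tagged antibody raised against NOTCH3 rather than NOTCH3 protein; score merges spot fluorescence near 667 nm with spot signal to noise.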 Particulars: higher = more signal.
The nature of assay [3]: probe aNOTCH2 binding on compound microarray – biochemical, small-molecule microarray, 635/667 nm fluorescence, primary screen (AID 1121).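 Further: score merges feature fluorescence read at 667 nm with its signal to noise.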 The note with it: higher = more signal.
For assay [4], the target named is Carbonic anhydrase 2 (Homo sapiens) (UniProt P00918). Kind of assay: compounds binding carbonic anhydrase 2 – biochemical, small-molecule microarray, Alexa647-labelled CAII, profiling panel (AID 1122). Particulars: CAII-A647 binding fluorescence, higher = more signal.
The nature of assay [5]: COS7 lysate on small-molecule microarray, probe aHis, 635 nm (AID 1123).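 Further: z-score combines 667nm fluorescence intensity with signal-to-noise per printed compound spot.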 Particulars: COS7 cell lysate, fluorescence, higher = more signal.
A short description of assay [6]: probe aLAP1 signal on lysate-treated microarray – cell lysate, small-molecule microarray, COS7 lysate, primary screen (AID 1124).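 Further: lysate comes from COS7 cells expressing LAP1 and is applied at 0.3 µg/mL; score merges spot fluorescence near 667 nm with signal-to-noise over triplicate slides.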 The note with it: probe aLAP1, fluorescence, higher = more signal.
In another assay the test system is Sam68 (KHDRBS1). As to the kind of experiment: compounds binding KHDRBS1 protein – biochemical, small-molecule microarray, 635 nm fluorescence, primary screen (AID 1125).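 Further: score merges 667 nm channel intensity with signal to noise over triplicate slides.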 The note with it: higher = more signal.
For assay [7], the system named is Chordin-like protein 2 (CHRDL2). As to the kind of experiment: compounds binding chordin-like 2 – biochemical, small-molecule microarray, 635 nm fluorescence, primary screen (AID 1126).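 Further: printed compound slides probed with Chrdl2 protein at 4 µg/mL for 1 h at 4 C; score merges 667 nm emission intensity with signal to noise over three replicate slides.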 The note with it: fluorescence 635 nm, higher = more signal.
Assay [8] has as its target Concanavalin-A (Canavalia ensiformis) (UniProt P02866). Kind of assay: compounds binding concanavalin A lectin – biochemical, small-molecule microarray, Alexa647 label, 635 nm, artefact control for SMM control protein annotation, primary screen (AID 1127).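 Further: z combines 667 nm emission intensity with signal-to-noise across three replicate slides.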 Particulars: ConA-A647 binding fluorescence, higher = more signal.
Assay [9] is described as follows: compounds binding Alexa647 anti-His antibody – biochemical, small-molecule microarray, 635 nm fluorescence, artefact control for SMM control protein annotation, primary screen (AID 1128).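 Further: score merges feature fluorescence with signal-to-noise for each printed compound spot.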 Particulars: higher = more signal.
Assay [10] deals with Human papillomavirus type 1a E7 protein (residues 1-88). As to the kind of experiment: HPV1a E7 small-molecule binders, primary screen, biochemical, small-molecule microarray, residues 1-88, 635 nm (AID 1129). The note with it: small-molecule microarray binding, fluorescence 635 nm; higher = more signal.
The target in assay [11] is Focal adhesion kinase 1 (Homo sapiens) (UniProt Q05397). As to the kind of experiment: PTK2 protein binding on printed compound slides – biochemical, small-molecule microarray, 635/667 nm fluorescence, BSA, DTT, primary screen (AID 1130).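 Further: composite of spot emission at 667 nm and signal to noise over triplicate slides.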 The note with it: 635 nm fluorescence, higher = more signal.
For assay [12], the system named is Fibrinogen (Alexa647-labelled). As to the kind of experiment: Alexa647-fibrinogen binding to printed small molecules – biochemical, small-molecule microarray, 635/667 nm fluorescence, artefact control for SMM control-protein annotation, profiling panel (AID 1131).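 Further: z-score merges 667 nm fluorescence with per-spot signal-to-noise over triplicate slides.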 The note with it: fibrinogen-A647 binding fluorescence, higher = more signal.
Assay [13] deals with Follistatin (Homo sapiens) (UniProt P19883). As to the kind of experiment: FST protein binding to printed compounds – biochemical, small-molecule microarray, 635/667 nm fluorescence, primary screen (AID 1132). Particulars: 635 nm fluorescence, higher = more signal.
In assay [14] the target is Fibroblast growth factor 2 (Homo sapiens) (UniProt P09038). As to the kind of experiment: basic fibroblast growth factor binding to printed compounds – biochemical, small-molecule microarray, 635/667 nm fluorescence, primary screen (AID 1133). The note with it: FGF2, fluorescence 635/667, higher = more signal.
The nature of assay [15]: JC-1 mitochondrial potential readout, lung cancer cells – cell-based, A549, JC-1 fluorescence, basal, 24 h, 100 nL, profiling panel (AID 1138).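 Further: A549 lung adenocarcinoma cells under basal conditions with no added stimulus; test concentration not given here.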 Particulars: higher = more signal.
Another assay deals with Lefty1. As to the kind of experiment: Lefty1 protein binding to printed compounds – biochemical, small-molecule microarray, 635/667 nm fluorescence, primary screen (AID 1139). Particulars: fluorescence 635/667, higher = more signal.
Assay [16] relates to wheat germ agglutinin (Triticum aestivum), Alexa647-labelled. As to the kind of experiment: Alexa647-WGA lectin binding to printed small molecules – biochemical, small-molecule microarray, 635/667 nm fluorescence, artefact control for SMM control-protein annotation, profiling panel (AID 1140).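 Further: score merges 667 nm feature emission with signal to noise over triplicate slides.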 The note with it: WGA-A647 binding, 635 nm fluorescence, higher = more signal.
Assay [17] concerns the target Luciferin 4-monooxygenase (Photinus pyralis) (UniProt P08659). As to the kind of experiment: inhibition of purified Photinus pyralis luciferase – biochemical, luminescence, purified enzyme, 2006 set, primary screen (AID 1141).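 Further: cell-free assay with purified firefly luciferase at 100 ng per well in PBS; test concentration not given here.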 The note with it: purified firefly luciferase, SteadyGlo luminescence, 30 min; higher = more signal, called active from +8 up or from −8 down.

The source made the active and inactive calls.

Fibroblast growth factor 2 (Homo sapiens), sequence (P09038 whole entry, looked up): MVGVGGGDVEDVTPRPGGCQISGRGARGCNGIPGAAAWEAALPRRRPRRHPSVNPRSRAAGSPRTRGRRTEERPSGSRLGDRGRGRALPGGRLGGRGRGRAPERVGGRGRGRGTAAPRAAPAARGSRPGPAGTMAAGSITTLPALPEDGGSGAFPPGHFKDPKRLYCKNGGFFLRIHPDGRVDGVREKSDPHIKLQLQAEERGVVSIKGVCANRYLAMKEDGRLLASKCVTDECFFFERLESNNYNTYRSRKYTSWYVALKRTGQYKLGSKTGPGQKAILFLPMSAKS
Albumin (Bos taurus), sequence (P02769 whole entry, looked up): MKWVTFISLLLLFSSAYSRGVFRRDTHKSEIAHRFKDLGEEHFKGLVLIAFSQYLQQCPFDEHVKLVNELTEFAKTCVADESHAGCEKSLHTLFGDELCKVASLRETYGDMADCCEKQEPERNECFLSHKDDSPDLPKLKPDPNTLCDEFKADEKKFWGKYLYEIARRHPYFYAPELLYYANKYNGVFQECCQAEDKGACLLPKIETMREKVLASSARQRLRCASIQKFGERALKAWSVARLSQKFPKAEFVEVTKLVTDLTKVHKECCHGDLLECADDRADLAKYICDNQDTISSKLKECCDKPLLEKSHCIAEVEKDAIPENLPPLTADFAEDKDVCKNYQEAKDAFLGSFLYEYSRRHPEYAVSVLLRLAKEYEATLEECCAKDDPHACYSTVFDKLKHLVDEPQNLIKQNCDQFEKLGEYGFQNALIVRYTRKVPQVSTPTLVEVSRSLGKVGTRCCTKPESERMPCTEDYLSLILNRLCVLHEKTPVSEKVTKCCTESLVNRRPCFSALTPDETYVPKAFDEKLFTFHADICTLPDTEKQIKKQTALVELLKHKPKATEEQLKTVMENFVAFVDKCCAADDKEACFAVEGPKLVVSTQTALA
Focal adhesion kinase 1 (Homo sapiens), sequence (Q05397 whole entry, looked up): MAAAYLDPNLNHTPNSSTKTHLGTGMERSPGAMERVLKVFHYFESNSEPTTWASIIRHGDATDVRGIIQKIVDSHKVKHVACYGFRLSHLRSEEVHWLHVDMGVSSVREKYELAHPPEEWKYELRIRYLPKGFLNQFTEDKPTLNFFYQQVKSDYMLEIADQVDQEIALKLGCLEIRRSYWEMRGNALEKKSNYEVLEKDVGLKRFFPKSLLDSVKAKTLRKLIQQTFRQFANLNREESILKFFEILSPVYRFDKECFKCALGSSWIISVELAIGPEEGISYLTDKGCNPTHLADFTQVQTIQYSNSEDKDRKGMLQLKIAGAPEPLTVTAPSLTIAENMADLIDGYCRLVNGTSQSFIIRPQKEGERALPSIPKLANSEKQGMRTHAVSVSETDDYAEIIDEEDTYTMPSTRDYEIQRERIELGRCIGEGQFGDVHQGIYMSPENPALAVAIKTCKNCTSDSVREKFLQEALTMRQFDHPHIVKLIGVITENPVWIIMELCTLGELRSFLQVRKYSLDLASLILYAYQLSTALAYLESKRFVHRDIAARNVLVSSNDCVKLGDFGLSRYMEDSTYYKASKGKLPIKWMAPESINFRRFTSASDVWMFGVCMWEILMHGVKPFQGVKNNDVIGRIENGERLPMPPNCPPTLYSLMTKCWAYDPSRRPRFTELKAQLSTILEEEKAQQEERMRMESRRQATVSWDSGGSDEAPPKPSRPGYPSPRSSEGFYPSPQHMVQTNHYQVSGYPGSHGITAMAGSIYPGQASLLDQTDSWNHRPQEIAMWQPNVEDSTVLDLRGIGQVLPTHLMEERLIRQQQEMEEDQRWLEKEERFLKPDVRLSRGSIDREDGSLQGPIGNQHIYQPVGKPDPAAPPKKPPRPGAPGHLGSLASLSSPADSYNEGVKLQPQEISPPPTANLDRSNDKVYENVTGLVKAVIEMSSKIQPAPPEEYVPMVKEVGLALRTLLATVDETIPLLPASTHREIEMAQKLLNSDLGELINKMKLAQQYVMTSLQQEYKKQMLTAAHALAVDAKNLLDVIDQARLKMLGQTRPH
Follistatin (Homo sapiens), sequence (P19883 whole entry, looked up): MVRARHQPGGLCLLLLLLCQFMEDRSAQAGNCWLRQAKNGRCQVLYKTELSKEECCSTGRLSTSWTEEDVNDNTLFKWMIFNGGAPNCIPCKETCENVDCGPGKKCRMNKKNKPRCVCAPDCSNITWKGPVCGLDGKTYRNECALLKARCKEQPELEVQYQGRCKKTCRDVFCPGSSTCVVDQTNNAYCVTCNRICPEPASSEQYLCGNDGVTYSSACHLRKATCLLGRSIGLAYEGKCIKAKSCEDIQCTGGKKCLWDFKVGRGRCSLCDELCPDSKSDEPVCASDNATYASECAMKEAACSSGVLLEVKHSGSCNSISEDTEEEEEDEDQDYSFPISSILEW
Luciferin 4-monooxygenase (Photinus pyralis), sequence (P08659 whole entry, looked up): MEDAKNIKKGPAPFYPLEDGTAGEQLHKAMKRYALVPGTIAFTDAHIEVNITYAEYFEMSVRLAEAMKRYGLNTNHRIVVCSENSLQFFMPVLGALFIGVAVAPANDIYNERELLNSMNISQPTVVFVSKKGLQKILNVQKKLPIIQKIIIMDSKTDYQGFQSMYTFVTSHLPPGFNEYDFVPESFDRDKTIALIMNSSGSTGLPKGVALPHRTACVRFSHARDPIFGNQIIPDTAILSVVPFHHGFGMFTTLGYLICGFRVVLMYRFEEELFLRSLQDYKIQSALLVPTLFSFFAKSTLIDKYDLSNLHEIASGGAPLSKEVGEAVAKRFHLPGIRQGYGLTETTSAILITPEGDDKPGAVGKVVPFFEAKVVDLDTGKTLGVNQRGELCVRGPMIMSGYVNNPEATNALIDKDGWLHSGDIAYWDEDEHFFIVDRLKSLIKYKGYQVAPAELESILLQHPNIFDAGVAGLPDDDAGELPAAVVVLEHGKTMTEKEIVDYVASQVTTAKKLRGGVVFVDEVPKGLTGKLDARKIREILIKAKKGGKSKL
Concanavalin-A (Canavalia ensiformis), sequence (P02866 whole entry, looked up): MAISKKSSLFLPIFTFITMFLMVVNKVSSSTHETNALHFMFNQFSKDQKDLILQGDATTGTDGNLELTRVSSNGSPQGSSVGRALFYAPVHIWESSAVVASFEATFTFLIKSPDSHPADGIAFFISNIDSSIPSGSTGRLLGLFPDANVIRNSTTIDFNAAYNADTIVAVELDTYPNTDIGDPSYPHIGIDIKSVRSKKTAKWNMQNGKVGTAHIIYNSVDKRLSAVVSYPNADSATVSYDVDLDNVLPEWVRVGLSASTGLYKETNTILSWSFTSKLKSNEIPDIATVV

Regarding `O=C1O[C@@H](c2ccccc2)[C@@H](c2ccccc2)N2[C@@H](c3ccc(O)cc3)[C@]3(C(=O)Nc4ccccc43)[C@@H](C(=O)N3CCCCCCC3)[C@H]12`, the composite z-score with Albumin (Bos taurus) worked out at 0.875; in assay [2], 1.82; in [3] it was 0.464; in assay [4], 0.89; in assay [5] it was 3.78; in assay [6], 1.14. Besides, the composite z-score with Sam68 (KHDRBS1) came out at 1.29; in assay [7] it was 1.11; in assay [8] it was 1.17; in assay [9], 2.96; in assay [10] it was 1.23; in assay [11], 1.22. Besides, the composite z-score in [12] was 0.827; in assay [13], 1.43; in [14] it was 1.64; in the assay on Lefty1, 1.6; in assay [16], 1.46. For the same molecule, the composite Z-score in assay [1] is 5.98 (inactive). In addition, the results for the z-score in [15] and in [17] were 0.48 and 1.04 (inactive), respectively.
Turning to `O=C1C[C@@](C(=O)O)(c2ccc([N+](=O)[O-])cc2)[C@@H](c2ccc(CO)cc2I)N1C1CCCCC1`, the composite z-score is 0.909 in the assay with Albumin (Bos taurus); 0.18 in assay [2]; -0.0397 in assay [3]; 0.673 in assay [4]; 1.95 in assay [5]; -0.405 in assay [6]. For the same molecule, the composite z-score is 0.765 in the assay on Sam68 (KHDRBS1); -0.422 in [7]; 1.15 in assay [8]; 0.806 in [9]; 0.796 in [10]; 0.113 in assay [11]. In addition, the composite z-score in assay [12] amounted to 0.873; in assay [13] it was 0.539; in assay [14] it was 0.293; with Lefty1 it was 0.471; in [16], 0.832. Moreover, in [1], the composite Z-score was 0.477 (inactive). In addition, the z-score was -0.706 in assay [15] and -0.411 (inactive) in assay [17].
For the molecule `CN1C(=O)C2C(C1=O)C1C=C(c3ccc(CO)cc3)C2C(C2CC2)N1Cc1cc2c(cc1Br)OCO2` (stereo not given), the composite z-score in the assay with Albumin (Bos taurus) was found to be 1.03; in assay [2], 0.211; in assay [3], 0.109; in assay [4], 0.786; in assay [5] it was 3.13; in assay [6] it was 0.863. Besides, the composite z-score amounted to 1.3 in the assay with Sam68 (KHDRBS1); 0.258 in assay [7]; 1.16 in [8]; 2.81 in [9]; 1.23 in [10]; 1.47 in [11]. The composite z-score in assay [12] was 0.976; in assay [13] it was 1.23; in assay [14], 0.784; in the assay on Lefty1 it was 0.175; in assay [16], 1.18. The composite Z-score in assay [1] was 1.55 (inactive). Moreover, the z-score in assay [15] is 1.34; in assay [17], -1.9 (inactive).
For the molecule `O=C1O[C@@H](c2ccccc2)[C@@H](c2ccccc2)N2[C@@H](c3ccc(O)cc3)[C@]3(C(=O)Nc4ccccc43)[C@@H](C(=O)NC[C@H](O)c3ccccc3)[C@H]12`, the composite z-score with Albumin (Bos taurus) is 0.726; in assay [2], -0.242; in [3] it was -0.0885; in assay [4] it was 0.699; in assay [5] it was 1.66; in assay [6] it was -0.238. The composite z-score in the assay with Sam68 (KHDRBS1) is 0.607; in [7], 0.458; in assay [8] it was 0.442; in assay [9], 2.07; in assay [10], -0.366; in [11], 0.0943. The composite z-score was -0.406 in assay [12]; 1.02 in assay [13]; 0.797 in assay [14]; 0.266 in the assay on Lefty1; 0.0576 in [16]. In assay [1], the composite Z-score was 0.0895 (inactive). Further, the z-score is 0.411 in assay [15] and 0.807 (inactive) in assay [17].
For `COc1c(C)cc(-c2cc3c(c(-c4ccccc4)n2)[Si](C(C)C)(C(C)C)O[C@H]3c2ccccc2)cc1C`, the composite z-score with Albumin (Bos taurus) is -0.102; in assay [2], -0.0343; in [3] it was -0.154; in [4], -0.0516; in [5] it was 0.0732; in [6], -0.325. The composite z-score is 0.111 with Sam68 (KHDRBS1); 0.613 in assay [7]; 0.124 in assay [8]; 0.235 in [9]; -0.26 in [10]; -0.0638 in assay [11]. Further, the composite z-score was -0.243 in assay [12]; 0.145 in [13]; -0.212 in assay [14]; 0.377 in the assay on Lefty1; 0.124 in [16]. The composite Z-score in assay [1] is -0.322 (inactive). For the same molecule, the z-score in [15] is 0.125; in assay [17], 0.407 (inactive).

Source of the values: PubChem BioAssay.
